Source: PubChem BioAssay AID1030 (National Center for Advancing Translational Sciences (NCATS), 2008)
Among all 220,000 compounds or so, about 16,000 (7.3%) were called active. Inconclusive results (about 25%) are left out. This is one part of a sample in which actives are shown more often than they occur. The call rests on the fitted dose curve; in most records, active means well fitted inhibition curve with a large enough effect (not every such curve was filed as active); inconclusive means small, poorly fitted or top-dose-only effect, or another doubt; inactive means no such curve, though single readings can be large or run the other way.

Target: Aldehyde dehydrogenase 1A1 (Homo sapiens) (UniProt P00352)
Assay: qHTS Assay for Inhibitors of Aldehyde Dehydrogenase 1 (ALDH1A1);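 on activity, negative = inhibition: plate controls were no enzyme wells and a reference inhibitor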
Conditions: Purified ALDH1A1, NADH fluorescence, propionaldehyde substrate; series mostly up to 75.3 µM; activity, negative = inhibition: at the top concentration
Potency means the concentration at half of the fitted maximal effect.

Sequence of Aldehyde dehydrogenase 1A1 (Homo sapiens) (P00352 whole entry, looked up): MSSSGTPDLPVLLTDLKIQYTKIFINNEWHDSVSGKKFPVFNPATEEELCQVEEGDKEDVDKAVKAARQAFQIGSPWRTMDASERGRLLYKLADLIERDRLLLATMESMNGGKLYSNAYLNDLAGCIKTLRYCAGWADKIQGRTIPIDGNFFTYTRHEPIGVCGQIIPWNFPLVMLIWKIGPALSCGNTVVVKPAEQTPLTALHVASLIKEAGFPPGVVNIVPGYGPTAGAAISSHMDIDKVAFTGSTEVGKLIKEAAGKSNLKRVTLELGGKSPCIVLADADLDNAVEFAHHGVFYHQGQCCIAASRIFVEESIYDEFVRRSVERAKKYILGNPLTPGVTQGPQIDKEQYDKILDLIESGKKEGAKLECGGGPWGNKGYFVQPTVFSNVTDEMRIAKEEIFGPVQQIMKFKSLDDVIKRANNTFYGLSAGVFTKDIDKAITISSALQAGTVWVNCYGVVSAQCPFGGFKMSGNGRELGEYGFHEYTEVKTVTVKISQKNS

activity, negative = inhibition, inactive:
O=c1cc(-c2ccccc2)nc(N2CCCCC2)[nH]1 -8.51%
CCOc1ccc(/C=N/NC(N)=S)cc1 6.14%
COc1ccc(OCc2ccc(-c3nc4ccccc4c(=O)n3N)o2)cc1 -6.34%
Cc1cc(C)n(CC(=O)Nc2ccc([N+](=O)[O-])cc2)n1 9.88%
NC(=O)c1ccc(CN2CCC(Cc3ccccc3)CC2)cc1 6.52%
COc1ccc(CCn2nnnc2C(c2ccccc2)N2CCN(C)CC2)cc1OC (stereo not drawn) -4.68%
O=C(O)c1cc(Cl)c(Cl)cc1C(=O)Nc1cccc2ncccc12 2.26%
O=C(COc1ccccc1[N+](=O)[O-])NC1CC1 -0.186%
Nc1nnc(SCC(=O)NC2CCCc3ccccc32)s1 (stereo not drawn) 2.71%
Cc1nc(NC(=O)c2cccc(Cl)c2)sc1-c1csc(Nc2cccc(Cl)c2)n1 -7.1%
CC(C)(C)c1ccc(/C=C2\Oc3c(ccc(O)c3CN3CCN(CCO)CC3)C2=O)cc1 -12.5%
COC(=O)c1ccc(-n2cnc3ccccc32)nc1 2.05%
COc1cc(NS(=O)(=O)c2ccc(NC(=O)CN3C(=O)c4ccccc4C3=O)cc2)ncn1 5.24%
COC(=O)c1ccc(NC(=S)NN2CCOCC2)cc1 -0.42%
CC(C)c1nccn1S(=O)(=O)c1cc([N+](=O)[O-])ccc1Cl 2.6%
COCC(C)NC(=O)CSc1nc2nn(-c3ccccc3)c(=O)c-2c2n1CCCCC2 (stereo not drawn) -4.5%
Nc1ccc(OCC(O)C[n+]2ccc(CCS(=O)(=O)[O-])cc2)cc1 (stereo not drawn) -10%
CCCCCCCCCCCCC(NC(C)=O)(C(=O)OCC)C(=O)OCC 2.57%
O=C(N1CCCC1)C12CC3CC(C1)CC(C(=O)N1CCCC1)(C3)C2 -2.48%
CC(C)=CCC[C@]1(C)[C@@H](CC=C(C)C)C[C@@]2(CC=C(C)C)C(=O)[C@]1(C(=O)C(C)C)C(=O)C(CC=C(C)C)=C2O -11.6%
COc1ccc(/C=C(/CC(=O)Nc2ccc(C)cc2)c2nc3ccccc3s2)cc1 -4.33%
CC(=O)Cc1nsc(NC(=O)c2csc3c2CCCC3)n1 -11%

Potency, active:
CCCCOc1ccc(C(=O)N/C(=C/C=C/c2ccccc2)C(=O)N2CCOCC2)cc1 25.1 µM
CCOC(=O)C1C(c2ccc(Cl)cc2)NC(=S)NC1(O)C(F)(F)F (stereo not drawn) 7.94 µM
O=C(CSc1nc2ccccc2[nH]1)N/N=C/C=C\c1ccccc1[N+](=O)[O-] 5.01 µM
COc1ccc(-c2nnn(Cc3nc(N)nc(N4CCCCC4)n3)n2)cc1 0.562 µM
COc1cc(/C=C2/C(=O)ON=C2C)ccc1OCc1cccc(F)c1 10 µM
O=S(=O)(Nc1ccc(Oc2ncccn2)c(Cl)c1)c1ccc(F)cc1 10 µM
